# CtBP-E1A blk: qHTS Assay for Inhibitors of the CtBP/E1A Interaction; AlphaScreen GST-E1A/His-CtBP binding, 1536-well; active compounds read low; activity change, % (concentration not given with the values); AID 651724, 2012; CtBP / adenovirus E1A interaction (AlphaScreen); 340,000 tested, 0.49% active; in the data active = activity change below about -65%; inconclusive = mostly about -30% to -63%
#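 In 5 uL wells, 23 nL compound meets equimolar GST-E1A and His-CtBP (5X stock 125 nM each) for 2 h, 37 °C. Beads (5X, 50 ug/mL) then 1 h, 37 °C, dark.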
# TGFb inhibitor: qHTS for Inhibitors of TGF-b. HepG2 CAGA-GFP TGF-b/SMAD3 reporter, GFP fluorescence, 18 h; TGF-beta stimulated, 500 pg/mL final. Potency, µM (top dose mostly 46.1 µM), usual class: inhibitors. 410,000 tested, 1.2% active; also: nearly all actives have a fitted effect of over 65% in size
#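 Inhibition of TGF-beta-driven CAGA-GFP reporter expression in HEPG2 cells is measured by cellular GFP fluorescence after 18 h stimulation with 500 pg/mL recombinant TGF-beta in 1% FBS medium at 37 degrees C.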
# HepG2 viability: qHTS for Inhibitors of TGF-b: Cytotox Counterscreen. HepG2 CAGA-GFP viability, ATP luminescence, 18 h. Potency, µM (top dose mostly 46.1 µM), actives largely listed as cytotoxic. 410,000 tested, 0.76% active. AID 588856, 2011
#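 CellTiter-Glo luminescence gave cytotoxicity after 18 hours at 37 degrees C. The cells were HepG2 CAGA-GFP in 1% FBS DMEM, stimulated with 500 pg/mL TGF-beta after compound addition. %Activity was normalised to no-cell wells (complete cell-killing) and DMSO (no toxicity), and curves were fitted and classified.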
# ATXN2 expr inh: Primary qHTS for Inhibitors of ATXN expression. HEK-293 ATXN2-luciferase reporter, luminescence, 24 h. Potency, µM (titrated, usually from 57 µM), most hits filed as inhibitors. 360,000 tested, 0.72% active. AID 1745845, 2022; also: nearly all actives have a fitted effect of over 55% in size
#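 qHTS (up to 57 uM final) was run with 24 h compound exposure of reporter cells at 37 °C. Each well was multiplexed: SteadyGlo luminescence measured ATXN2-luciferase expression after a fluorogenic Gly-Phe-AFC viability readout (25 uM final).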
# Six1-Eya2 inh: qHTS Assay for Inhibitors of the Six1/Eya2 Interaction; AlphaScreen GST-Six1/His-Eya2 binding, biochemical; active compounds read low; activity change, % (concentration not given with the values); 360,000 tested, 0.56% active; AID 651725, 2012; in the data active = activity change below about -65%; inconclusive = mostly about -30% to -63%
# Target sequence (O00167 whole entry, looked up): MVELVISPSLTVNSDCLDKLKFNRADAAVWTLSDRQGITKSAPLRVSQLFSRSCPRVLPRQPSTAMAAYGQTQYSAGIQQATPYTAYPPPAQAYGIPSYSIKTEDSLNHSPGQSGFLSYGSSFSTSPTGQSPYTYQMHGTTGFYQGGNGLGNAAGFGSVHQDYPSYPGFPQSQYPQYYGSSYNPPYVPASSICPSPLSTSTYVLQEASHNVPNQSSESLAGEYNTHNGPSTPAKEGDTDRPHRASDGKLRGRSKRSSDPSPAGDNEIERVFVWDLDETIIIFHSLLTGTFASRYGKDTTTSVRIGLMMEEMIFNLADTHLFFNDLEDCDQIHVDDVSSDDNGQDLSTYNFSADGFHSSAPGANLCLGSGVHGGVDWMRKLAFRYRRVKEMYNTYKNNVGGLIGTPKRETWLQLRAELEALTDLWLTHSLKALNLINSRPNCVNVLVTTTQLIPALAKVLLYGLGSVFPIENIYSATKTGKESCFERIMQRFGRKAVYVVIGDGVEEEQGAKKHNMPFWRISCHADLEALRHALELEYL
# Target sequence (Q15475 whole entry, looked up): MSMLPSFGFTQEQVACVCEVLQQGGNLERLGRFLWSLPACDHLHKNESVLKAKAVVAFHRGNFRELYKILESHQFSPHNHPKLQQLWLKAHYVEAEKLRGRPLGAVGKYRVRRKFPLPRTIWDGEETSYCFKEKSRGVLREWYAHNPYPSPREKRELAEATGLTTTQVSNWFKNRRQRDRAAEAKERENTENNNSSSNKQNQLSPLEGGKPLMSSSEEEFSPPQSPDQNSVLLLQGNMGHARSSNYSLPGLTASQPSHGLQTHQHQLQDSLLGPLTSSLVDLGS
#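 Six1/Eya2 binding was read as AlphaScreen signal after compounds were pinned into GST-Six1 plus His-tagged Eya2 (5X stock 250/500 nM) in pH 8.0 Tris/NaCl/TCEP buffer, beads added, then incubated 1 h, 37 C, dark.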
# S2 tox: Viability Counterscreen for Primary qHTS for Inhibitors of ATXN expression. S2 cells (HEK-293 line with an ATXN2-luciferase reporter) viability, CellTiter-Fluor protease fluorescence, 24 h. Potency, µM (titrated, usually from 56.7 µM), usual class: cytotoxic. 400,000 tested, 0.49% active. AID 651635, 2014; also: nearly all actives have a fitted effect of over 40% in size
# Numbers stand for hits; n = inactive; u = inconclusive; x = not tested or not shown; [ ] = another dose, or the depositor's remark. Rows were chosen to be rich in hits. Some 2.8% of all compounds tested hit in one or more screens of this group. Unless noted, calls follow the shape of the dose curve; as a rule, active = well fitted curve in the direction sought with a large enough effect; inconclusive = small, poorly fitted or top-dose-only effect, or another doubt; inactive = no such curve, though single readings can be large; an effect the other way counts as inactive or inconclusive.
SMILES,CtBP-E1A blk,TGFb inhibitor,HepG2 viability,ATXN2 expr inh,Six1-Eya2 inh,S2 tox
CNc1ncnc(Sc2nc(N)nc3nc[nH]c23)c1[N+](=O)[O-],n,u,n,u,n,u
O=C(N/N=C\c1cccc([N+](=O)[O-])c1O)C1COc2ccccc2O1 (configuration not stated),-96.3,n,n,n,-88.1,n
O=C(NCc1ccccc1)c1nc[nH]c1C(=O)N1CCN(c2ccccc2)CC1,n,n,n,n,n,n
Cc1ccc(Cl)cc1NC(=O)CC(O)(C(F)(F)F)C(F)(F)F,n,13µM,n,u,n,u
CC(C)(C)C1CCC(=NNc2ccc(S(N)(=O)=O)cc2[N+](=O)[O-])CC1 (configuration not stated),u,u,11.2µM,n,u,n
Cn1nnnc1Sc1ncnc2scc(-c3cccs3)c12,x,u,n,8.9µM,x,n
CCOC(=O)C[C@H]1c2cc(F)ccc2S(=O)(=O)N1Cc1cc(OC)c(OC)c(OC)c1,x,u,n,x,x,x
CCc1nnc(NC(=O)c2nc(S(=O)(=O)Cc3ccc(C)cc3)ncc2Cl)s1,n,u,n,u,n,x
NC(=S)N/N=C/c1ccccc1,n,u,n,n,n,n
CCOC(=O)c1c(C)[nH]c(C)c1S(=O)(=O)N(C)CC(=O)N1CCN(c2ccccc2OC)CC1,x,u,n,n,x,n
COC(=O)N1CCCCC1c1cc(C(=O)Nc2ccc(OC)cc2C)no1 (configuration not stated),n,n,n,n,n,n
NC(=S)NN=Cc1nccc2c(C(F)(F)F)cccc12,-71.8,u,n,x,-74.8,u
Cc1cc(/C=N/NC(=O)c2cccc(N(C)C)c2)c(C)n1-c1cc(C(=O)O)cc(C(=O)O)c1,u,n,n,n,-67,n
O=C1CCCC/C1=C/Nc1cccc(C(F)(F)F)c1,n,n,n,n,n,n
CCC(CC)C(=O)N(C)c1c(C)nc2c(OCc3cc(Cl)cc(Cl)c3)cccn12,n,13µM,n,n,n,n
CC(C)OC(=O)C(C(=O)C(F)(F)F)c1cc(NS(=O)(=O)c2ccc3ccccc3c2)c2ccccc2c1O (configuration not stated),-68.1,n,n,n,u,n
COc1ccccc1C(=O)NCC(=O)N/N=C/c1cc(Br)ccc1OC(=O)/C=C\c1ccco1,x,n,n,x,-74.2,u
O=C(/C=C/c1ccc(O)c([N+](=O)[O-])c1)c1ccc2ccccc2c1,n,u,n,n,n,n
CCc1c2c(nc3ccc4c(c13)OCCO4)-c1nc3ccccc3c(=O)n1C2,x,n,n,x,x,x
Cc1ccc2cccc(N=Cc3c(C)[nH]n(-c4ccccc4)c3=O)c2n1,n,u,n,28µM,n,n
CC(=O)N/N=C/c1c(C)[nH]n(-c2ccccc2)c1=O,-68,n,n,n,-73,n
NC(c1csc(Nc2ccccn2)n1)c1ccccc1Cl (configuration not stated),-90.5,n,n,u,-78.6,u
Cc1ncc2c(c1CNS(=O)(=O)N(C)C)CCN(C(=O)/C=C/c1cccc(F)c1)C2,x,x,x,x,x,n
Cc1ccc(S(=O)(=O)/N=C2/NC(=O)/C(=C\c3ccccc3)S2)cc1,n,u,n,n,n,n
Cc1ccc(NC(=S)c2nc3ccccc3[nH]2)c(C)c1,u,n,n,n,-72,n
SMILES,CtBP-E1A blk,TGFb inhibitor,HepG2 viability,ATXN2 expr inh,Six1-Eya2 inh,S2 tox
CCC1CCCCN1C(=O)c1sc(-n2nc(C)c(Cc3ccccc3)c2C)nc1C (configuration not stated),x,n,n,x,x,x
O=C(Cn1cncn1)N/N=C/c1ccncc1,x,n,n,x,n,n
Cc1ccc(S(=O)(=O)N2CCN(C(=O)c3ccco3)CC2)c(C)c1,n,n,n,n,n,u
Cc1ccccc1C(=O)NC(C)c1nnc2n1CCN(Cc1ccc(F)cc1)CC2 (configuration not stated),x,x,x,x,x,n
COc1ccc(CNCC(O)(c2ccccc2)c2ccc(Cl)cc2)cc1 (configuration not stated),n,u,16µM,u,n,n
Cc1cc(NC(=O)NC(=O)c2ccccc2NC(=O)CN)ccc1Oc1ncc(Br)cn1,n,u,n,n,n,u
Cc1c(C(=O)NCCc2cccnc2)cnn1-c1nccc(-c2ccccc2F)n1,x,x,x,x,x,n
C/C(Cn1nnc([N+](=O)[O-])n1)=N\NC(=O)c1ccc(O)cc1,x,11.2µM,n,x,n,u
Cc1ccccc1CN1CCc2nnc(C(C)NC(=O)c3cc(F)ccc3F)n2CC1 (configuration not stated),x,x,x,x,x,n
O=C(CNC(=O)c1ccco1)N/N=C/c1cc(Br)ccc1O,-85.7,n,n,u,-96.5,n
COc1cccc(CN2CCC3(CC2)c2ccccc2[C@@H](NC(=O)c2ccccc2)[C@@H]3O)c1O,x,x,x,x,x,n
Cn1c(=O)[nH]c(=O)c2c1nc([N+](=O)[O-])n2Cc1ccccc1,n,5µM,5µM,u,n,6µM
CN1CCN(c2ccc(NC(=O)c3ccc4ccccc4c3)cc2)CC1,n,n,n,14.1µM,n,n
COc1ccc(C(=O)/C=C/C(=O)N(Cc2ccccc2OC)C(C(=O)NC2CCCCC2)c2ccncc2)c(O)c1 (configuration not stated),n,u,n,23.8µM,n,x
CCN(CC)CCOc1ccc(C(=C(Cl)c2ccccc2)c2ccccc2)cc1,x,x,x,n,x,x
COC(=O)c1c(N)sc(C(=O)NCCc2ccccc2)c1C,n,n,n,3.55µM,n,n
Cc1ccnc(Nc2nc(-c3ccc(O)c(O)c3)cs2)c1,u,14.1µM,n,n,n,u
Cc1cc([N+](=O)[O-])nn1CC(=O)N/N=C/c1ccc(O)cc1O,u,n,n,u,-85.2,u
Oc1ccc(Nc2nc3ccccc3nc2Nc2ccc(O)cc2)cc1,n,11µM,n,u,n,u
COC(=O)N/N=C\c1c(C)[nH]n(-c2ccccc2)c1=O,n,n,n,n[11.3 µM],n,n
O=C(Nc1cc(S(=O)(=O)Nc2ccc(Cl)cc2)ccc1O)c1ccc(S(=O)(=O)N2CCCCCC2)cc1,n,u,n,n,n,n
NC(c1csc(Nc2cnccn2)n1)c1ccccc1Cl (configuration not stated),-75.5,n,n,n,-66.9,n
Cc1nc(NC2=NCN(Cc3cccnc3)CN2)nc2ccccc12,n,n,n,n,n,u
COc1cc(CCC(=O)NCc2ccc3c(c2)CCN3C(=O)c2ccc(F)cc2)cc(OC)c1OC,x,u,n,x,x,x
CCC(C(=O)OCCN1CCOC(c2ccccc2)C1C)c1ccccc1 (configuration not stated),x,x,x,n,x,n

# Assay outcomes (PubChem)
